Among all 320,000 compounds or so, about 3,100 (0.97%) were called active.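 How the source made its calls: active means mean replicate inhibition of at least 70% and a set share of replicates each scoring 70 or more; inconclusive means meets just one of the two criteria; inactive means fails both criteria.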 The list comes from a sample in which actives are over-represented; it also holds similar structures and randomly drawn compounds.
Each molecule was assayed against Scavenger receptor class B member 1 (Mus musculus) (UniProt Q61009) (assay: mouse SR-BI DiI-HDL uptake blockers – ldlA[mSR-BI] cells, fluorescence, single point, primary screen (AID 488896;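 further: 0% = median of neutral control wells and 100% = median of positive control wells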)). Details: ldlA[mSR-BI] CHO cells, 3 h, at 12.5 µM, stronger effect = higher value.
Scavenger receptor class B member 1 (Mus musculus), sequence (Q61009 whole entry, looked up): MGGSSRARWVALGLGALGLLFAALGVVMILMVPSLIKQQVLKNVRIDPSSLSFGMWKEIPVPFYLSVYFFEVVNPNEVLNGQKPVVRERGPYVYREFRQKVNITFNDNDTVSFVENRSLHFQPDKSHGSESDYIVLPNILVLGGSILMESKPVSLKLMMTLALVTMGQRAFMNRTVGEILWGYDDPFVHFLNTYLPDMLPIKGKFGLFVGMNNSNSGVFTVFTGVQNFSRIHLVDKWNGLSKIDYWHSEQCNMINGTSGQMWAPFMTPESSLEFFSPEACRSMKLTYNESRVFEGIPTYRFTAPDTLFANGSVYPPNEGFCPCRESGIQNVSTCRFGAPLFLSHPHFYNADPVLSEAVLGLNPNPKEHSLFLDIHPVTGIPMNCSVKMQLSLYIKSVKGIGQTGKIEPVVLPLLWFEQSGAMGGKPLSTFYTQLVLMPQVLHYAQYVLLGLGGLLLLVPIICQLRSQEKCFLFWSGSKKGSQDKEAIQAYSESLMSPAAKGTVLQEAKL

Structure (SMILES)	inhibition
COc1ccc(NC(=O)C2=NNC(=O)CC2)cc1S(=O)(=O)N1CCCCC1	12.9% (inactive)
COc1ccc(CNC(=O)CN2C(=O)c3ccccc3S2(=O)=O)cc1	-16.4% (inactive)
Cc1cc(OCCCC(=O)Nc2cc(S(=O)(=O)N3CCOCC3)ccc2N2CCOCC2)ccc1Cl	17.2% (inactive)
COc1cccc(/C=C2/SC(=S)N(CC(=O)NC3C=CS(=O)(=O)C3)C2=O)c1 (configuration not stated)	6.75% (inactive)
Cc1ccc(/C=N/NC(=O)C2=NNC(c3ccccc3)(c3ccccc3)C2)c(O)c1	106% (active)
O=C1OCC2=C1C(c1ccc(Cl)cc1)c1cc3c(cc1O2)OCO3 (configuration not stated)	14% (inactive)
N#CCc1c[nH]c2ccc([N+](=O)[O-])cc12	-13.4% (inactive)
Cc1ccc(OCC(=O)NC(C)c2ccccc2)cc1C (configuration not stated)	0.888% (inactive)
COc1cc(OC)cc(-c2sc3ccc(OC)cc3c2-c2ccc3cc[nH]c3c2)c1	58.8% (inactive)
CCn1c2ccccc2c2cc(NC(=O)COC(=O)c3cc(S(=O)(=O)N4CCCCC4)ccc3Cl)ccc21	77.1% (active)
COc1ccc(NS(=O)(=O)c2ccc(N3CCOCC3)c(NC(=O)/C=C/C(=O)O)c2)cc1	-22.2% (inactive)
CNc1nc(-c2ccccc2)cc(-c2ccccc2)n1	21.8% (inactive)
O=C(NNC(=O)c1ccc2ccccc2c1)c1ccc(Cl)cc1	-17.1% (inactive)
C[C@@H]1ON(C)[C@H]2C[C@H]3c4cc(N5CCN(C)CC5)ccc4CCN3C(=O)[C@@H]12	-19.4% (inactive)
COc1cc(/C=C/C2=CC(C)(C)NC(=S)N2)cc(OC)c1OC	26.3% (inactive)
O=C(CC1Sc2ccccc2NC1=O)NNc1ccc(Cl)c(Cl)c1 (configuration not stated)	45.6% (inactive)
Cc1cccc(Nc2nc(-c3ccccc3)cs2)n1	52.4% (inactive)
O=C(Nc1ccc(C(=O)O)cc1)/C(=C/c1ccc([N+](=O)[O-])cc1)NC(=O)c1ccccc1	-3.79% (inactive)
CC(=O)OC1CCC2(C)C(=CCC3C4CC(=O)N(O)C(=O)C4(C)CCC32)C1 (configuration not stated)	-19% (inactive)
CCN1/C(=C\c2ccc3ccccc3[n+]2CC)Sc2cc(C)ccc21	55.6% (inactive)
Cc1ccc2occ(/C=N/NC(=O)c3ccccc3C)c(=O)c2c1	-16.4% (inactive)
Cc1cc(NC(=O)C(C)SCC(=O)Nc2cccc(S(=O)(=O)N3CCCCCC3)c2)no1 (configuration not stated)	41.5% (inactive)
O=C(Cc1ccc([N+](=O)[O-])cc1)NCCc1ccc2c(c1)OCO2	30.8% (inactive)

Structure (SMILES)	inhibition
Brc1ccc(-c2csc(N/N=C/c3cccnc3)n2)cc1	37.2% (inactive)
CCCc1cc(=O)[nH]c(SCC(=O)c2cc(C)n(CCC)c2C)n1	10.7% (inactive)
O=C(CNC(=O)c1cc(S(=O)(=O)N2CCOCC2)ccc1N1CCCC1)Nc1ccc(F)c(F)c1	12.1% (inactive)
O=C(CC(=O)c1cccnc1)c1ccccc1	1.21% (inactive)
CC1=CC(C)(C)N(C(=O)CSc2nnc(-c3ccccc3)o2)c2ccc(C)cc21	73.5% (active)
O=C(NNC(=O)c1ccccc1O)c1ccccc1O	124% (active)
COc1cc(C(=O)N2CCN(S(=O)(=O)c3ccc(C(C)C)cc3)CC2)ccc1OCC(=O)N1CCOCC1	-10.9% (inactive)
CCOC(=O)N(Cc1ccccc1)C1CC1	1.61% (inactive)
COc1ccc(C)cc1Nc1nc(C)nc2c1oc1ccccc12	-8.2% (inactive)
O=C(CSc1nnc(N2CCOCC2)n1-c1cccc(F)c1)N1CCN(c2ccccn2)CC1	0.884% (inactive)
CCN1C[C@@H]2[C@@H]3C(=O)N(Cc4ccccc4)C(=O)[C@@H]3[C@](C)(C1=O)N2C(=O)c1ccc(C(C)(C)C)cc1	-30.1% (inactive)
Cc1cc2c(cc1C)NC1(C[C@H]3CCC(=O)N4CC[C@@H](C1)[C@@H]34)C(=NC(C)(C)CC(C)(C)C)N2 (some centres not stated)	-27.8% (inactive)
CCOC(=O)N1CCN(CC(=O)Nc2ccc(F)cc2)CC1	-2.83% (inactive)
Cc1csc(NC(=O)Nc2ccccc2[N+](=O)[O-])n1	2.45% (inactive)
CCOc1ccc(OCCSc2nc3ccccc3n2CC(=O)O)cc1	71.7% (active)
O=C(N/N=C/c1ccc(OCC2COCCO2)cc1)c1ccc(Br)cc1 (configuration not stated)	74.1% (active)
O=C(Nc1ccc(N2CCOCC2)cc1)c1cccc(S(=O)(=O)N2CCOCC2)c1	65.7% (inactive)
COC(=O)C1=CN(c2ccc(F)c(F)c2)C=C(C(=O)OC)C1c1ccc([N+](=O)[O-])cc1	71.8% (active)
Cc1ccc(S(=O)(=O)c2cc3c(=O)n4cccc(C)c4nc3n(CCc3ccccc3)c2=N)cc1C	-25.8% (inactive)
N=C1c2ccccc2-c2ccccc21	-9.24% (inactive)
COc1cccc(CC(=O)Nc2ccc(-c3csc(C)n3)cc2)c1	22% (inactive)
COc1ccc2oc(C(=O)OCC(=O)N(CC(C)C)c3c(N)n(Cc4ccccc4)c(=O)[nH]c3=O)c(C)c2c1	71% (active)
CC(=NNC(=O)c1ccncc1)c1ccc(Cl)c(Cl)c1	6.02% (inactive)

Structure (SMILES)	inhibition
Cc1ccccc1N/N=C/c1ccc(N2CCOCC2)cc1	15.9% (inactive)
COc1ccc(Br)cc1/C=N/NC(=O)c1cccc(S(=O)(=O)N2CCOCC2)c1	81.8% (active)
Cn1c(=O)[nH]c2c(c(C(=O)O)nn2C)c1=O	-13.4% (inactive)
COC(=O)c1cc(Oc2ccc(S(=O)(=O)N3CCOCC3)cc2[N+](=O)[O-])cc(C(=O)OC)c1	70.8% (active)
CC(=O)c1cccc(-c2ccc(CN3C(CC(C)C)C(=O)N(Cc4cn(CC5CCCCC5)nn4)CCS3(=O)=O)cc2)c1 (configuration not stated)	48.8% (inactive)
O=C(NN=Cc1ccccc1O)NN=Cc1ccccc1O	79.8% (active)
COc1cccc(C(=O)Nc2nnc(S(=O)(=O)N3CCCCC3)s2)c1	-13.3% (inactive)
CCOc1ccc(-n2c(O)c(/C=N/c3ccnn3Cc3ccncc3)c3ccccc3c2=O)cc1	-0.942% (inactive)
C=CCOC(=O)N1CCC2CC1c1cc(-c3ccc(OC)cc3)ccc12 (configuration not stated)	-4.14% (inactive)
Cc1ccc(S(=O)(=O)n2oc(=O)c(C3CCCCC3)c2N)cc1	-8.19% (inactive)
Cc1ccccc1N1CCN(C(=O)c2cccnc2)CC1	-2.45% (inactive)
CCCCN(C(=O)c1cccc(N2C(=O)c3ccccc3C2=O)c1)c1c(N)n(CCCC)c(=O)[nH]c1=O	9.37% (inactive)
Cc1cccc(CC2(O)C(=O)Nc3ccccc32)n1 (configuration not stated)	-13% (inactive)
O=C1C[C@@H]2c3c(cccc3CN1Cc1ccccc1)C[C@@H](O)[C@H]2O	-2.09% (inactive)
CC1=C(C)CC(C(=O)NNC(=O)c2ccccc2O)C(C(=O)O)C1 (configuration not stated)	13.9% (inactive)
COc1ccc(C(CNC(=O)c2cccc(S(=O)(=O)Nc3ccccc3Cl)c2)N2CCOCC2)cc1 (configuration not stated)	79.7% (active)
CCOC(=O)COc1ccc([N+](=O)[O-])cc1	-24.5% (inactive)
O=C(NCC1(N2CCCCC2)CCCCC1)c1cccc(S(=O)(=O)Nc2ccccc2Cl)c1	-8.99% (inactive)
C[C@H](O)[C@@H]1C(=O)N2CCc3ccc(N4CCOCC4)cc3[C@@H]2C[C@@H]1N(C)C(=O)C(C)(C)C	-2.83% (inactive)
CC(C)(C)S(=O)(=O)N1Cc2cc(CO)cc(CCO)c2[C@H]1CCO	2.47% (inactive)
O=S(=O)(Nc1ccc2ccccc2c1)N1CCCCC1	1.03% (inactive)
N#CC1(Nc2ccc(-c3ccc(Cl)cc3)cc2)CCCC1	5.44% (inactive)
Cc1ccc(C(=O)Nc2ccc3c(c2)OCCO3)cc1S(=O)(=O)N1CCOCC1	50.5% (inactive)

Structure (SMILES)	inhibition
Cc1cc(C)c(C=NNc2nc3c([nH]2)c(=O)n(C)c(=O)n3C)c(C)c1	-12.4% (inactive)
CC(=O)N1CCc2ccc(N)cc21	12.2% (inactive)
O=C(N/N=C/c1sc(N2CCCCC2)nc1-c1cccs1)c1cccnc1	76.7% (active)
COc1ccc(-c2nn(-c3ccccc3)cc2C(=O)Nc2nccs2)cc1OC	74.4% (active)
CN(C)S(=O)(=O)Oc1ccccc1C(=O)Nc1ccccc1Cl	79.9% (active)
COCC(=O)N(C)[C@H]1C[C@H]2c3cc(Oc4ccccc4C)ccc3CCN2C(=O)[C@H]1[C@H](C)O	5.04% (inactive)
CCC(=O)Nc1ccccc1N1CCN(S(C)(=O)=O)CC1	-20.6% (inactive)
COc1ccc(/C=N/NC(=O)c2cc(-c3cccc(C)c3)nc3ccccc23)cc1O	66.3% (inactive)
CC(=O)OCC1(O)CC23CCC4c5ccoc5CCC4(C)C2CCC1C3 (configuration not stated)	30.4% (inactive)
COc1ccc(CCN(C(=O)COc2ccccc2)c2nc(-c3ccccc3)cs2)cc1OC	24.1% (inactive)
Cc1ccc(-c2csc(C(C#N)=C(O)CN3CCN(C(=O)c4ccco4)CC3)n2)cc1	4.1% (inactive)
O=C(O)c1ccc(Cn2cnc3c(=S)nc[nH]c32)cc1	-20.4% (inactive)
Oc1cccc(CCc2ccccn2)c1	-0.288% (inactive)
O=C1/C(=C\c2ccc([N+](=O)[O-])cc2)CS(=O)(=O)C/C1=C/c1ccc([N+](=O)[O-])cc1	17.7% (inactive)
COc1ccc2[nH]c3c(c2c1)CCN1C(=O)C(CC(=O)NCCc2ccccn2)C[C@H](C(=O)N2CCOCC2)[C@@]31C (some centres not stated)	-24.1% (inactive)
COc1cccc(/C=N/NC(=O)CNC(=O)c2ccc(S(=O)(=O)N3CCOCC3)cc2)c1OC	8.73% (inactive)
CCn1c(SCC(=O)N/N=C/C=C/c2ccccc2[N+](=O)[O-])nnc1-c1ccccc1	14.2% (inactive)
CCC(=O)Nc1nc(C)c(C(=O)Nc2cccc(Cl)c2)s1	49.6% (inactive)
O=C(O)C1C2C=CC(O2)C1C(=O)Nc1ccccn1 (configuration not stated)	-12.6% (inactive)
O=C(c1cccc(S(=O)(=O)N2CCCCCC2)c1)N1CCN(Cc2ccccc2)CC1	19.3% (inactive)
COc1cc(/C=N/NC(=O)Nc2ccccc2)ccc1OCCOc1ccccc1C	71.4% (active)
O=C(NCc1ccco1)c1ccc(Cn2c(=O)c3sccc3n(Cc3ccc(F)cc3)c2=O)cc1	28.8% (inactive)
N#C/C(=C\C1=C(N2CCOCC2)C(=C\c2ccccc2)/CC1)C(=O)Nc1ccccc1F	83.9% (active)

Source: PubChem BioAssay AID488896 (Broad Institute, 2010)
